Several values for one entry are separate records, joined by “and”; a condition that tells them apart may be missing. Equal values may be shown once. Results filed as inconclusive are left out. The source holds several records for some structures; these can differ, active in one and inactive in another. Activity calls are given as the source filed them. The calls were made as follows, unless noted: active = hit-call score of the fitted dose curve at least 0.9, where 1 is the maximum; inactive = score below 0.9.
What was measured:
DIO1 (gene 1733) = test: CCTE_GLTED_hDIO1: CCTE's human Deiodinase 1 (DIO1) Inhibition Assay, Great Lakes Toxicology and Ecology Division (GLTED) Lab (AID 2283987; active = hit-call score of the fitted dose curve at least 0.9, where 1 is the maximum;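 also: isolated human DIO1 enzyme in a cell-free setup rather than cells; enzyme activity read as free iodide liberated from substrate via Sandell-Kolthoff colorimetry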)
How it was run: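 Chemicals are tested on human DIO1 without cells for 3 h. Uninhibited enzyme frees iodide, which speeds cerium(IV) reduction by arsenic and is read by spectrophotometry.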

[1] = CCTE_Simmons_MITO_basal_resp_rate: CCTE's HepG2 Seahorse XF Respirometric Screening Assay at Basal Respiratory State, Simmons Lab (AID 2284001); details: actives raise or lower the signal
How it was run: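 HepG2 respirometry; 7-pt titration 125 nM–100 uM final; kinetic OCR at 6 min intervals for 72 min; n=3 biological, technical singles; DMSO baseline, gain or loss fit; fenpyroximate (decrease) and 2,4-DNP (increase) controls.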

[2] = CCTE_Simmons_MITO_max_resp_rate: CCTE's HepG2 Seahorse XF Respirometric Screening Assay at Maximal Respiratory State [uncoupled], Simmons Lab (AID 2284002); details: actives raise or lower the signal
How it was run: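 Uncoupled (FCCP) respiration of HepG2 cells served as the endpoint, with measurements at 6-minute intervals across a 72-minute run and compounds dosed at 7 concentrations up to 100 uM final.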

[3] = CCTE_Simmons_MITO_inhib_resp_rate: CCTE's HepG2 Seahorse XF Respirometric Screening Assay at Inhibited Respiratory State [full ETC block], Simmons Lab (AID 2284006); details: actives raise or lower the signal
How it was run: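 HepG2 oxygen consumption was measured by Seahorse XF after compound, FCCP, then rotenone/antimycin A injections. Seven concentrations from 125 nM to 100 uM (final) were tested, with 6-min kinetic reads over 72 minutes. Inhibited-state OCR was fitted bidirectionally against DMSO.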

[4] = CCTE_Harrill_HTTr_Viability_MCF7: CCTE's 6-hour Cell Viability Assessment for the High-Throughput Transcriptomics (HTTr) Platform, in MCF-7 cells cultured in DMEM + 10% fetal bovine serum, Harrill Lab (AID 2284010)
How it was run: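 MCF-7 cells in DMEM + 10% FBS, 384-well, exposed 6 h to an eight-point dilution series. Membrane integrity scored by high-content imaging of propidium iodide exclusion; bidirectional fit versus DMSO.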

[5] = CCTE_Harrill_HTTr_Apoptosis_MCF7: CCTE's 6-hour Apoptosis Assessment for the High-Throughput Transcriptomics (HTTr) Platform, in MCF-7 cells cultured in DMEM + 10% fetal bovine serum, Harrill Lab (AID 2284011)
How it was run: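 Apoptosis in MCF-7 cells grown in DMEM with 10% fetal bovine serum was scored after a six hour exposure by high content imaging of caspase-3/7 activation (CellEvent Caspase 3/7 Green), with DMSO serving as negative control and baseline.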

[6] = CCTE_Harrill_HTTr_CellCount_MCF7: CCTE's Cell Proliferation Assessment for the High-Throughput Transcriptomics (HTTr) Platform, Harrill Lab (AID 2284012; active = hit-call score of the fitted dose curve at least 0.9, where 1 is the maximum;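 also: cells exposed to compound for six hours; intended direction is loss of nuclei count meaning fewer cells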)
How it was run: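 MCF7 cells exposed 6 hours to an eight-point dilution series; Hoechst-stained nuclei counted by high-content imaging. Bidirectional curve fitting against DMSO baseline.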

[7] = target: Nucleoli Translocation, AR (gene 367) (UniProt P10275); test: UPITT_HCI_U2OS_AR_TIF2_Nucleoli_Antagonist: University of Pittsburgh U2OS Androgen Receptor-Transcriptional Intermediary Factor 2 (AR-TIF2) Antagonism High Content Imaging Assay for Nucleoli Translocation (AID 2283997; active = hit-call score of the fitted dose curve at least 0.9, where 1 is the maximum)
Nucleoli Translocation, AR (gene 367), sequence (P10275 whole entry, looked up, the tested form may be a part): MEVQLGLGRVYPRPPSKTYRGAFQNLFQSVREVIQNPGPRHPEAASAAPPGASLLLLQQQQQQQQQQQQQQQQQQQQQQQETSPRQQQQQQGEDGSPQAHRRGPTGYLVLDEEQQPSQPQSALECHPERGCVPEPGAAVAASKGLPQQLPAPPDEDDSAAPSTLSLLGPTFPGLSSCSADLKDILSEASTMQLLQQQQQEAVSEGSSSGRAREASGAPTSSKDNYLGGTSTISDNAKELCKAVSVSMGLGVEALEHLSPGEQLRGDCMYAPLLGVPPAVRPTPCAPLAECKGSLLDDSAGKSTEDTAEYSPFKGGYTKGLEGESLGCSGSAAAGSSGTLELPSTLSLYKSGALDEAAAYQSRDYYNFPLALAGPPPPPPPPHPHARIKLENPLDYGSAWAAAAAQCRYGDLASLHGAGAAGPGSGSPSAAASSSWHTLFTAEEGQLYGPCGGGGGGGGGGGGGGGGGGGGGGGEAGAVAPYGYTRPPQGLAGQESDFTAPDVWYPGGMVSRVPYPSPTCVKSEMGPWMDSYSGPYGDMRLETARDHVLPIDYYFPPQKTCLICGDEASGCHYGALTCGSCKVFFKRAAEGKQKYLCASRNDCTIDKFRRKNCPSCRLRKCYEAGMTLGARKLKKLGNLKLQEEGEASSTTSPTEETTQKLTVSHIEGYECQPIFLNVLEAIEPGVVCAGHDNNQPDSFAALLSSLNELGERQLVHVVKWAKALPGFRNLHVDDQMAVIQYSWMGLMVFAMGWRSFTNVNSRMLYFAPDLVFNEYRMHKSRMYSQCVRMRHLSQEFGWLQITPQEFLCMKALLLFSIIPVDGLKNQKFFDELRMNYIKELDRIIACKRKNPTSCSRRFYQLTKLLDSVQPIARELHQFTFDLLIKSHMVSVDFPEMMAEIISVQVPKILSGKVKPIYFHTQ
How it was run: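 Measured quantity was AR-RFP fluorescence localized to nucleoli in engineered U2OS cells also bearing TIF2-GFP, acquired on automated high-content imagers. Primary testing used 20 uM compound; actives were confirmed in triplicate wells.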

[8] = target: Nucleoli Translocation, AR (gene 367) (UniProt P10275); test: UPITT_HCI_U2OS_AR_TIF2_Nucleoli_Agonist: University of Pittsburgh U2OS Androgen Receptor-Transcriptional Intermediary Factor 2 (AR-TIF2) Agonism High Content Imaging Assay for Nucleoli Translocation (AID 2283998; active = hit-call score of the fitted dose curve at least 0.9, where 1 is the maximum)
How it was run: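 High-content images quantify nucleolar accumulation of RFP-fused AR in cells also expressing GFP-TIF2; the endpoint is fitted as signal gain versus DMSO controls across final concentrations of 0.195 to 50 uM.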

[9] = target: Ratio of Nucleoli Translocation and Cytoplasm, AR (gene 367) (UniProt P10275); test: UPITT_HCI_U2OS_AR_TIF2_Nucleoli_Cytoplasm_Ratio_Antagonist: University of Pittsburgh U2OS Androgen Receptor-Transcriptional Intermediary Factor 2 (AR-TIF2) Antagonism High Content Imaging Assay for Ratio of Nucleoli Translocation and Cytoplasm (AID 2283999; active = hit-call score of the fitted dose curve at least 0.9, where 1 is the maximum;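 also: antagonists lower the DHT-driven ratio of nucleolar to cytoplasmic red signal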)
Ratio of Nucleoli Translocation and Cytoplasm, AR (gene 367), sequence (P10275 whole entry, looked up): as the sequence (P10275 whole entry, looked up, the tested form may be a part) above
How it was run: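 U2OS cells co-expressing RFP-tagged human AR and GFP-tagged TIF2, antagonist mode with DHT as baseline. Nucleolar-to-cytoplasmic red fluorescence ratio imaged by high-content microscopy; final compound 20 uM (0.2% DMSO) primary, 0.195–50 uM (0.5% DMSO) concentration-response.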

[10] = CCTE_Shafer_MEA_acute_spike_number: CCTE's Neural Acute Assay for Total Number of Spikes, Shafer Lab (AID 2284008);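 as to AC50: curve fitted for decrease in spike count so AC50 reflects inhibitors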
How it was run: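 Using an adaptive detector set to 8x rms noise, spikes were counted in 40-min windows before and after compound addition (0.03-40 uM) to rat cortical networks at 37 C; the well-level change from baseline was analysed relative to DMSO.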

[11] = CCTE_Shafer_MEA_acute_firing_rate_mean: CCTE's Neural Acute Assay for Mean Firing Rate, Shafer Lab (AID 2284009);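 also: analyzed for loss of signal so actives lower firing rate relative to DMSO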
How it was run: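 Percent change in well-mean firing rate was derived from extracellular spikes detected at 8x rms noise (300-5000 Hz band-pass) before and after a 40-min compound exposure. Cultures were primary rat cortical neurons, tested at 0.03-40 uM.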

[12] = CCTE_Shafer_MEA_acute_burst_number: CCTE's Neural Acute Assay for Single-Electrode Bursts, Shafer Lab (AID 2284013)
How it was run: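 Spontaneous network activity of primary rat cortical neurons was recorded extracellularly on microelectrode arrays at 37 C, with 40-min periods before and during exposure to 0.03-40 uM compound on DIV 13 or 15.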

[13] = CCTE_Shafer_MEA_acute_burst_duration_mean: CCTE's Neural Acute Assay for Mean Burst Duration, Shafer Lab (AID 2284014);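 also: hits are decreases in mean burst duration relative to DMSO controls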
How it was run: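 Read-out is the per-well percent change in mean burst duration (first to last spike within a single-electrode burst) between 40-min recordings before and after compound. Cultures were primary rat cortical neurons on MEAs, dosed at 0.03-40 uM on DIV 13 or 15.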

[14] = CCTE_Shafer_MEA_acute_per_burst_spike_number_mean: CCTE's Neural Acute Assay for Average Number of Spikes Per Burst, Shafer Lab (AID 2284015);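 also: hits are decreases in mean spikes per burst versus baseline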
How it was run: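 Read-out: percent change in mean spikes per burst, each well's post-exposure 40-min recording versus its own 40-min baseline. Rat cortical cultures, DIV 13 or 15, compounds 0.03-40 uM; DMSO is negative control, loss-of-signal fitting.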

[15] = target: Ratio of Nucleoli Translocation and Cytoplasm, AR (gene 367) (UniProt P10275); test: UPITT_HCI_U2OS_AR_TIF2_Nucleoli_Cytoplasm_Ratio_Agonist: University of Pittsburgh U2OS Androgen Receptor-Transcriptional Intermediary Factor 2 (AR-TIF2) Agonism High Content Imaging Assay for Ratio of Nucleoli Translocation and Cytoplasm (AID 2284000; active = hit-call score of the fitted dose curve at least 0.9, where 1 is the maximum;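 also: hits raise the red nucleolar to cytoplasm ratio above vehicle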)
How it was run: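 Read-out first: nucleolar-to-cytoplasm ratio of red (AR-RFP) signal, quantified by high-content imaging in U2OS cells co-expressing TIF2-GFP. Activity is scored as signal increase over DMSO. Single-point screening used 20 uM final (0.2% DMSO).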

[16] = CCTE_Harrill_HTTr_Apoptosis_DMEM_24hr: (Pilot) CCTE's 24-hour Apoptosis Assessment for the High-Throughput Transcriptomics (HTTr) Platform, in MCF-7 cells cultured in DMEM + 10% fetal bovine serum, Harrill Lab (AID 2283983)
How it was run: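 MCF-7 cells in DMEM + 10% FBS, eight-point dilution series, 24 h exposure. Caspase-3/7 activation imaged by high-content imaging with CellEvent Caspase 3/7 Green. Bidirectional curve fitting against DMSO baseline.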

[17] = CCTE_Harrill_HTTr_Apoptosis_PRF_DMEM_6hr: (Pilot) CCTE's 6-hour Apoptosis Assessment for the High-Throughput Transcriptomics (HTTr) Platform, in MCF-7 cells cultured phenol red-free DMEM + 10% charcoal-stripped fetal bovine serum, Harrill Lab (AID 2283984)
How it was run: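 MCF-7 cells in phenol red-free DMEM + 10% charcoal-stripped FBS, eight-point dilution series, 6 h exposure. Caspase-3/7 activation imaged by high-content imaging with CellEvent Caspase 3/7 Green; bidirectional fit versus DMSO baseline.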

[18] = CCTE_Harrill_HTTr_Apoptosis_PRF_DMEM_12hr: (Pilot) CCTE's 12-hour Apoptosis Assessment for the High-Throughput Transcriptomics (HTTr) Platform, in MCF-7 cells cultured in phenol red-free DMEM + 10% charcoal-stripped fetal bovine serum, Harrill Lab (AID 2283985)
How it was run: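 MCF-7 cells in phenol red-free DMEM with 10% charcoal-stripped FBS, eight-point dilution series, 12 h exposure. Caspase-3/7 activation imaged by high content imaging with CellEvent Green reagent; bidirectional fit vs DMSO.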

[19] = CCTE_Harrill_HTTr_Apoptosis_PRF_DMEM_24hr: (Pilot) CCTE's 24-hour Apoptosis Assessment for the High-Throughput Transcriptomics (HTTr) Platform, in MCF-7 cells cultured in phenol red-free DMEM + 10% charcoal-stripped fetal bovine serum, Harrill Lab (AID 2283986)
How it was run: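 MCF-7 cells in phenol red-free DMEM with 10% charcoal-stripped FBS, exposed 24 h across an eight-point dilution series. Caspase-3/7 activation imaged with CellEvent Green by high content imaging; bidirectional fitting against DMSO.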

Measured: AC50

CCC(C)(NC(=O)c1cc(Cl)c(C)c(Cl)c1)C(=O)CCl (stereo not drawn)
active: DIO1 (gene 1733) 16.1 µM
inactive: [1] | [2] | [3] | [4] | [5] | [6]

O=S1OCC2C(CO1)C1(Cl)C(Cl)=C(Cl)C2(Cl)C1(Cl)Cl (stereo not drawn)
inactive: [8] | [9] | [10] | [11] | [4] | [5] | [6] | [12] | [13]
active: [7] 30.6 µM | [13] 0.269 µM | [14] 223 nM and 58.3 nM

CCCN(CCC)c1c([N+](=O)[O-])cc(C(F)(F)F)cc1[N+](=O)[O-]
inactive: [7] | [9] | [15] | [11] | [4] | [5] | [12] | [13] | [14]
active: [10] 8.55 µM

CCCN(CCOc1c(Cl)cc(Cl)cc1Cl)C(=O)n1ccnc1
active: [1] 11.2 µM | [2] 18 µM | [10] 1.26 µM | [11] 1.24 µM | [12] 1.56 µM | [13] 29.5 µM | [14] 33.1 µM
not listed: DIO1 (gene 1733) | [7] | [8] | [9] | [15]
inactive: all other assays above

C#CCN1C(=O)COc2cc(F)c(N3C(=O)C4=C(CCCC4)C3=O)cc21
inactive: [7] | [8] | [9] | [15] | [3] | [4] | [5]
active: [1] 64.9 µM | [2] 53.1 µM

CC1(c2ccc(Oc3ccccc3)cc2)OC(=O)N(Nc2ccccc2)C1=O (stereo not drawn)
active: [1] 4.7 µM | [2] 3.04 µM
inactive: [3] | [4] | [5]

O=C(O)COc1ccc(Cl)cc1Cl
inactive: [1] | [2] | [3] | [4] | [5] | [6]

O=[N+]([O-])/N=C1\NCCN1Cc1ccc(Cl)nc1
inactive: [7] | [8] | [15] | [10] | [11] | [4] | [5] | [6] | [12] | [13] | [14]

COP(=S)(OC)Oc1ccc(SC)c(C)c1
inactive: [4] | [5] | [13] | [14]
active: DIO1 (gene 1733) 10.7 µM | [10] 7.7 µM | [11] 7.7 µM | [12] 6.28 µM

O=S(=O)(O)C(F)(F)C(F)(F)C(F)(F)C(F)(F)C(F)(F)C(F)(F)C(F)(F)C(F)(F)F
active: DIO1 (gene 1733) 173 µM and 159 µM and 170 µM
not listed: [1] | [2] | [3] | [7] | [8] | [9] | [15]
inactive: all other assays above

CCC(C)(C)C(=O)OC1=C(c2ccc(Cl)cc2Cl)C(=O)OC12CCCCC2
inactive: [8] | [9] | [15] | [10] | [11] | [4] | [5] | [6] | [12] | [13] | [14]
active: [7] 50 µM | [13] 25.9 µM | [14] 20 µM

O=[N+]([O-])c1c(Cl)c(Cl)c(Cl)c(Cl)c1Cl
active: [7] 20.6 µM
inactive: [8] | [9] | [15] | [4] | [5] | [6]

CCC(C)Nc1c([N+](=O)[O-])cc(C(C)(C)C)cc1[N+](=O)[O-] (stereo not drawn)
inactive: [1] | [2] | [3] | [10] | [11] | [4] | [5] | [12] | [13] | [14]

Oc1cc(Cl)ccc1Oc1ccc(Cl)cc1Cl
inactive: [1] | [3] | [4] | [5] | [6] | [13] | [14]
active: DIO1 (gene 1733) 60.4 µM [middle of 5 runs] | [1] 21 µM | [2] 19.3 µM | [10] 1.89 µM | [11] 1.89 µM | [12] 1.29 µM

N#Cc1c(Cl)c(Cl)c(Cl)c(C#N)c1Cl
inactive: [2] | [3] | [10] | [11] | [4] | [5] | [6] | [12] | [13] | [14]
active: DIO1 (gene 1733) 30.1 µM | [1] 22.9 µM

CC[C@H](C)[C@H]1O[C@]2(C=C[C@@H]1C)C[C@@H]1C[C@@H](C/C=C(\C)[C@@H](O[C@H]3C[C@H](OC)[C@@H](O[C@H]4C[C@H](OC)[C@@H](O)[C@H](C)O4)[C@H](C)O3)[C@@H](C)/C=C/C=C3\CO[C@@H]4[C@H](O)C(C)=C[C@@H](C(=O)O1)[C@]34O)O2 (tested in a mixture with another compound)
inactive: [3] | [4] | [5] | [6]
active: [1] 24.7 µM | [2] 18 µM | [10] 0.0048 µM | [11] 0.00477 µM | [12] 0.00721 µM | [13] 0.0208 µM | [14] 0.00576 µM

Reference: PubChem BioAssay (EPA / NIEHS)
